Screening data deposited in PubChem BioAssay by National Center for Advancing Translational Sciences (NCATS).
CHX counter: affects cycloheximide protein synthesis inhibition readout, counter-screen | cell reporter, cycloheximide protein synthesis inhibition counterscreen | max response, % | actives 12% (n = 300,000); in the data active = max response mostly above about 13%, no sharp cut-off; inactive = mostly below about 14%; note: read at 38.3 µM for the half of the compounds with a filed dose; 0% is about no effect
Shiga inhibitor: Shiga toxin inhibition. Vero cells, Shiga toxin protein synthesis inhibition reporter. actives 9.2% (n = 290,000). inhibition, % at 38.7 µM; in the data active = inhibition mostly above about 28%, no sharp cut-off; inactive = mostly below about 43%; note: 0% is about no effect
TbPYK inhibitor: inhibitors of Trypanosoma brucei pyruvate kinase | actives 0.12% (n = 410,000) | Q57TT1 | TbPYK enzyme, Kinase-Glo Plus ATP luminescence, 45 min | AID 624173 | Potency, µM (doses to about 76.8 µM), for the others: top-dose activity, negative = inhibition, usual class: inhibitors; note: potency is the fitted concentration of half-maximal effect; % is set by controls: 0 for no effect and ±100 for the full control effect; nearly all actives have a fitted effect of over 50% in size
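Enzyme and substrate buffer are dispensed first and compound is pin-transferred. ADP at 130 uM final then starts the reaction, which runs 45 min at room temperature. Detection reagent is added for 10 min before luminescence is imaged.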
Sm TGR block: S. mansoni TGR enzyme inhibition. AID 485364. actives 3% (n = 360,000). Q962Y6. Potency, µM (titrated, usually from 114 µM), for the others: top-dose activity change, negative = inhibition, usual class: inhibitors. purified TGR, DTNB reduction, TNB absorbance 405 nm; note: potency is the fitted concentration of half-maximal effect; % is set by controls: 0 for no effect and ±100 for the full control effect; nearly all actives have a fitted effect of over 60% in size
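TGR 20 nM + NADPH 100 uM (dispensed conc.), cpd preinc 15 min RT; start with NADPH (500 uM addition) then DTNB (15 mM addition). Kinetic TNB absorbance, 405 nm filter. Four-parameter Hill fit across titration.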
LmPK inh: blocks Leishmania mexicana pyruvate kinase activity; purified LmPK, Kinase-Glo ATP luminescence, 1 h; Potency, µM (series often up to 57.5 µM), for the others: top-dose activity change, negative = inhibition, usual class: inhibitors; actives 0.37% (n = 290,000); AID 1721; note: potency is the fitted concentration of half-maximal effect; % is set by controls: 0 for no effect and ±100 for the full control effect
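Kinase-Glo luminescence read after 1 h RT reaction of 0.1 nM LmPK with 0.5 mM PEP and 0.1 mM ADP. Activity scaled between uninhibited and enzyme-free controls.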
Giardia FBPA inh: blocks Giardia fructose-bisphosphate aldolase activity | A8B2U2 | purified Giardia FBPA | Potency, µM (titrated, usually from 59.6 µM), without a hit: top-dose activity, negative = inhibition, most hits filed as inhibitors | actives 0.71% (n = 290,000); note: potency is the fitted concentration of half-maximal effect; % is set by controls: 0 for no effect and ±100 for the full control effect; nearly all actives have a fitted effect of over 55% in size
Target sequence (A8B2U2 whole entry, looked up): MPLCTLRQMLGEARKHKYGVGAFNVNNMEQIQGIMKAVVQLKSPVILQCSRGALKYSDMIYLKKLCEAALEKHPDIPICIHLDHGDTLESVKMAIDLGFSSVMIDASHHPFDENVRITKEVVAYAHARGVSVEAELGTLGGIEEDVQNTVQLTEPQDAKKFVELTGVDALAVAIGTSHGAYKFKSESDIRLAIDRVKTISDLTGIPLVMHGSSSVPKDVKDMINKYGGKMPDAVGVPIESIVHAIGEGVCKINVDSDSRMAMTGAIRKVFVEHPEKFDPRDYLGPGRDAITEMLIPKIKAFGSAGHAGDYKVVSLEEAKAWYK
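Giardia FBPA (40 nM reagent) was preincubated 10 min at RT with compound (up to 57.5 uM final), then substrate plus GAPDH/TPI/NAD/arsenate coupling system with diaphorase/resazurin was added; resorufin fluorescence (525/598 nm) was read after 20 min.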
An asterisk follows results filed as active; ? = inconclusive; . = no result given. The entries come from a sample that favours hits as a whole. Unless noted, calls come from the whole dose curve; as a rule, active = well fitted curve in the direction sought with a large enough effect; inconclusive = small, poorly fitted or top-dose-only effect, or another doubt; inactive = no such curve, though single readings can be large; an effect the other way counts as inactive or inconclusive.

SMILES	CHX counter	Shiga inhibitor	TbPYK inhibitor	Sm TGR block	LmPK inh	Giardia FBPA inh
O=C(CN1CCCCC1)Nc1ccc(S(=O)(=O)NC2CCCCC2)cc1	-5	-13	-2%	2%	1%	8%
CC(C)(C)c1ccc(C(=O)NC(=S)N2CCOCC2)cc1	46*	92*	?	-3%	-21%	.
Cc1cc(N(C)C)ccc1N=Nc1ccc2ncccc2c1	52*	95*	-6%	7%	-20%	-10%
CCOc1ccccc1OCCCC(=O)NNC(=O)c1cc(C)oc1C	.	.	1%	-8%	.	.
Cc1ccc(CNc2ccc(-c3nc(C(C)C)no3)cc2[N+](=O)[O-])cc1	.	.	-3%	-6%	.	.
CC(=O)COc1nc2c(c(-c3ccco3)c1C#N)CCc1ccccc1-2	19	25	1%	45µM*	-1%	?
Cc1ccc(CCNC(=O)CCN2N=C(c3ccc(C)cc3)CCC2=O)cc1	.	.	0%	0%	.	.
Cc1cc2c(SCC(=O)NCC3CCCO3)ncnc2s1 (stereo not drawn)	8	-3	5%	-9%	1%	2%
O=C(Nc1nccs1)c1c(O)c2c([nH]c1=O)CCCC2	13*	25	-5%	11%	3%	-3%
CCCCOC(=O)n1c(=O)oc2ccccc21	26*	44	9%	5%	1%	0%
COc1cc(C(=O)Nc2ccc3oc(-c4ccccc4)nc3c2)cc(OC)c1OC	.	.	-1%	8%	.	.
CN(C)/C=N/c1nc2ccc3c(c2s1)CCCC3	36*	87*	7%	?	-3%	-15%
COc1ccc2[nH]c3c(=O)n(N)c(C)nc3c2c1	9	14	-3%	7%	-2%	0%
c1ccc(-c2cn3c(n2)SCC3)cc1	29*	50*	4%	-16%	4%	3%
COc1ccccc1C(=O)NC(=O)COC(=O)Cn1[nH]c(=O)c2ccccc2c1=O	.	.	1%	-1%	.	.
O=C(OCc1ccc([N+](=O)[O-])cc1)c1cc(=O)c2ccccc2o1	9.7*	26	-9%	-9%	0%	-3%
CCOC(=O)c1ccc(N2CCN(c3cc(C)ccc3C)CC2)c(NC(=O)Nc2ccc(Cl)cc2)c1	.	.	6%	2%	.	.
CCn1ncc(Br)c1C(=O)Nc1cccc(F)c1	13	16	2%	-2%	4%	3%
Oc1cccc2ccc(/C=C/c3ccccc3Br)nc12	62*	83*	-6%	-10%	-9%	29%
Clc1ccc(/C=C/c2ncc[nH]2)c(Cl)c1	46*	65*	-8%	1%	-4%	-9%
Cc1cccc(CC(=O)NCCS(=O)(=O)N2CCN(c3cccc(Cl)c3)CC2)c1	.	.	1%	-4%	.	.
CS(=O)(=O)Nc1ccc(C(=O)Nc2ccc3c(c2)OCCO3)cc1	25*	55	6%	-13%	-15%	-2%
O=C(CCCN1C(=O)S/C(=C/C=C/c2ccccc2)C1=O)Nc1ccc(C(=O)O)cc1	-4	-25	3%	-46%	-10%	.
COc1ccc(C(c2c(O)nc(SC)n(C)c2=O)c2c(O)nc(SC)n(C)c2=O)cc1O	5	-6	-13%	13µM*	1%	-11%
Cc1ccsc1/C=N/NC(=O)c1cc(-c2ccncc2)nc2ccccc12	-1	-3	-5%	-4%	0%	-2%
CC(=O)Nc1cccc(NC(=O)CSc2cn(CC(=O)N3CCCCCC3)c3ccccc23)c1	.	.	-9%	0%	.	.
O=C(CNc1ccccc1)N/N=C/c1ccc2c(c1)OCO2	20*	29*	-13%	-10%	4%	4%
Cc1ccc(-c2cc(-c3ccccc3)nc(N/N=C/c3cccnc3)n2)cc1	.	.	2%	.	.	.
Cc1cc(C)c(NN=c2c(=O)c3ccccc3c2=O)c(C)c1	30*	7	2%	-10%	-4%	0%
CCn1cc(C(=O)Nc2cccc(C(=O)OC)c2)c(=O)c2ccc(C)nc21	0	-20	-8%	-14%	4%	7%
